# IL-1B inflam inh: qHTS for Inhibitors of Inflammasome Signaling: IL-1-beta AlphaLISA Primary Screen | THP-1 LPS/ATP IL-1B secretion, AlphaLISA, 16 h; stronger effect = lower value | activity change, % at 57.5 µM | 4.7% of 360,000 active; in the data active = activity change below about -50%; inconclusive = mostly about -30% to -49%
#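 THP-1 cells pretreated 1 hr with compounds (up to 57.5 uM final), then stimulated with LPS (250 ng/mL final) plus ATP (1.25 mM final); secreted IL-1B measured by AlphaLISA after 16 hr, decreased signal indicating inhibition.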
# TDP1 cell CPT: qHTS for Inhibitors of human tyrosyl-DNA phosphodiesterase 1 (TDP1): qHTS in cells in presence of CPT; chicken DT40 Tdp1-/-;hTDP1 cells + 20 nM CPT, ATP luminescence, 48 h; AID 686979, 2013; 12% of 420,000 active; Potency, µM (titrated, usually from 46.2 µM), hits mostly inhibitors; note: nearly all actives have a fitted effect of over 55% in size
#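 Cell growth measured by CellTiter-Glo luminescence after a minimum 48 h, 37 C compound exposure with 20 nM CPT in Tdp1-knockout DT40 cells stably expressing hTDP1, seeded 400/well; qHTS titration format.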
# DT40 TDP1 no CPT: qHTS for Inhibitors of human tyrosyl-DNA phosphodiesterase 1 (TDP1): qHTS in cells in absence of CPT; AID 686978, 2013; 15% of 420,000 active; DT40 Tdp1-/- hTDP1 cells, no CPT, ATP luminescence, 48 h; Potency, µM (highest dose often 46.2 µM), usual class: inhibitors; note: nearly all actives have a fitted effect of over 55% in size
#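 Chicken DT40 Tdp1-/- cells stably complemented with human TDP1 were seeded at 400 cells/well with DMSO in place of 20 nM camptothecin. After compound pinning, cells grew at least 48 hr at 37 °C; viability read by CellTiter-Glo luminescence.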
# RORg inh: qHTS for inhibitors of ROR gamma transcriptional activity; Potency, µM (series often up to 53.6 µM), actives largely listed as inhibitors; Nuclear receptor ROR-gamma (Mus musculus), P51450; Drosophila S2 Gal4-RORgamma UAS-luciferase reporter, 20 h; 5.4% of 310,000 active; AID 2551, 2010; note: nearly all actives have a fitted effect of over 60% in size
# Target sequence (P51450 whole entry, looked up, the tested form may be a part): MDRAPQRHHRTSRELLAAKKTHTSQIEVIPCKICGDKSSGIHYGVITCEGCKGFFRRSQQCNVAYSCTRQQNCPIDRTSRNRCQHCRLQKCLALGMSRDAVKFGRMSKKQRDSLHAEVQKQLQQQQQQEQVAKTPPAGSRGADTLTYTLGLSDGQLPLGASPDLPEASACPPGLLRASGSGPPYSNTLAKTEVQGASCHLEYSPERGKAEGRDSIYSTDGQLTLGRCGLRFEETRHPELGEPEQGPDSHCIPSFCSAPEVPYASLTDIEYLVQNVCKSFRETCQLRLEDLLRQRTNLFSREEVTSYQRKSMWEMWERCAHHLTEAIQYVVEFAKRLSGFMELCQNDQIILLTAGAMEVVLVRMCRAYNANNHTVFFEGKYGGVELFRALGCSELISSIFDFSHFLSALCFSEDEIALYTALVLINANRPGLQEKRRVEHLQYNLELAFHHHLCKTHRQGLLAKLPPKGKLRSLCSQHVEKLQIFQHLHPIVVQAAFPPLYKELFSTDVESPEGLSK
#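 A Gal4/UAS one-hybrid system in insect cells: metallothionein-promoter Gal4–ROR gamma fusion plus Photinus luciferase reporter. Copper sulfate 700 uM final, 20 hr ambient incubation, luminescent detection after 10 min with reagent.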
# VP16 counter: VP16 counterscreen qHTS for inhibitors of ROR gamma transcriptional activity; 3.5% of 310,000 active; Potency, µM (top dose mostly 53.6 µM), most hits filed as inhibitors; Drosophila S2 Gal4-VP16 UAS-luciferase, luminescence, 20 h;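 note: Gal4-VP16 expression switched on by copper sulfate through the metallothionein promoter; nearly all actives have a fitted effect of over 50% in size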
# LDHA block: qHTS assay for inhibitors of human lactate dehydrogenase. L-lactate dehydrogenase A chain (Homo sapiens), P00338. purified LDHA, NADH/diaphorase-resazurin fluorescence; stronger effect = lower value. activity change, % (values are at about 110 or 230 µM). 0.15% of 480,000 active. AID 1347041, 2019; in the data active = activity change below about -30%; inconclusive = mostly about -25% to -30%
#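 LDH5 2 nM; NADH 0.06 mM, pyruvate 0.2 mM; 200 mM Tris pH 7.4, EDTA, Tween-20; 5 min RT. Detection: diaphorase 0.133 mg/mL + resazurin 37 µM, fluorescence ex540/em590 at 0 and 20 min; normalized to enzyme-free and DMSO wells.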
# A number is an active result; 0 = inactive; ? = inconclusive; - = no result shown. A selection: hits, their analogues and other compounds. The true share with any hit is near 18%. Unless noted, calls come from the whole dose curve; as a rule, active = well fitted curve in the direction sought with a large enough effect; inconclusive = small, poorly fitted or top-dose-only effect, or another doubt; inactive = no such curve, though single readings can be large; an effect the other way counts as inactive or inconclusive.
SMILES,IL-1B inflam inh,TDP1 cell CPT,DT40 TDP1 no CPT,RORg inh,VP16 counter,LDHA block
O=C(CN1C(=O)NC2(CCCC2)C1=O)OCCOc1cccc(Br)c1,-60,?,?,-,-,0
CCc1ccc(NC(=O)C2CCCN(S(=O)(=O)c3c(C)noc3/C=C/N(C)C)C2)cc1 (stereo not drawn),-,?,?,-,-,0
Cc1cc(C(C)(C)C)cc(C)c1CCNC(=O)c1c(C)noc1C,0,29µM,26µM,-,-,0
O=C(Nc1ccccc1)c1nc[nH]c1C(=O)NCCCNC(=O)c1[nH]cnc1C(=O)Nc1ccccc1,0,?,14.6µM,-,-,0
CC(/C=N/NC(=O)c1nn(C)c(C)c1Br)=C\c1ccccc1,0,0,0,0.16µM,?,0
O=C(CSc1nc2c([nH]c3ccccc32)c(=O)n1-c1ccc(F)cc1)NCc1ccc(F)cc1,-,?,15µM,-,-,0
CCn1c(C)nc2cc(-c3nc4n(n3)Cc3ccccc3-4)ccc21,?,6.5µM,7.3µM,0.89µM,0.045µM,0
COc1ccc(NC(=O)CSC2=Nc3ccccc3C3=NC(CCC(=O)NCc4ccc(F)cc4)C(=O)N23)cc1Cl (stereo not drawn),-,?,15µM,-,-,0
CCCCCC1CCC(C(=O)NNC(=S)NCC)CC1 (stereo not drawn),0,23µM,?,?,?,0
CSc1ccc(CN(C)C(=O)Cn2c(=O)n(C)c3ccccc32)cc1,-,-,-,-,-,0
CC(=O)NC(c1ccc(F)c(F)c1)c1nc(-c2cccc(C(F)(F)F)c2)cs1 (stereo not drawn),?,?,?,-,-,0
COc1ccccc1N1CCN(c2nccnc2SCC(=O)Nc2ccc(F)cc2F)CC1,-,-,-,-,-,0
CC(=O)N1CCN(c2ccc(NC(=O)c3ccc(C(C)(C)C)cc3)cc2)CC1,-95,?,26µM,?,0,0
Cc1ccc(C(=O)/C=C/c2cc(Br)ccc2F)o1,-,-,-,-,-,0
Cc1cccn2c(=O)c(/C=C(\C#N)C(N)=O)c(N3CCN(Cc4ccc5c(c4)OCO5)CC3)nc12,-51.4,?,?,0,0,0
CCN(CC)c1ccc(NC(=O)CSc2nc(C3CC3)nc3ccccc23)cc1C,0,4.11µM,5.17µM,0,0,0
CN(CC(=O)Nc1ccc(Cl)c(C(F)(F)F)c1)Cc1cc(F)cc2c1OCOC2,-,-,-,-,-,0
O=[N+]([O-])c1ccc(/C=N/Nc2cccc(Cl)c2)cc1,-,-,-,-,-,0
CCCCS/C(=C(/C#N)C(N)=O)c1cc2c([nH]1)CCCC2,-66,21µM,?,0,0,0
CCOC(=O)c1c(C)[nH]c(C(=O)Cn2nnc(-c3ccccc3Cl)n2)c1C,0,0,0,0,0,0
COc1ccc(Nc2oc(-c3cccc(C)c3)nc2C#N)cc1,-,-,-,-,-,0
Cc1[nH]n(C(N)=S)c(=O)c1C(c1ccccc1)C(C#N)C#N (stereo not drawn),0,1.46µM,1.46µM,10µM,10µM,0
CCc1ccc(NC(=O)C(NS(=O)(=O)c2cccc3nsnc23)c2ccccc2)cc1 (stereo not drawn),0,?,26µM,?,0,0
Cc1ccc2nc(C)cc(C(=O)OC(C)C(=O)Nc3cc(C)on3)c2c1 (stereo not drawn),-,-,-,-,-,0
Cc1cccc(-c2nnc(SCC(=O)NC(=O)NC3CCCC3)n2Cc2ccco2)c1,-,-,-,-,-,0
SMILES,IL-1B inflam inh,TDP1 cell CPT,DT40 TDP1 no CPT,RORg inh,VP16 counter,LDHA block
COc1ccc(CN(Cc2ccco2)C(=O)c2ccccc2F)cc1,-,16.4µM,16.4µM,-,-,0
O=[N+]([O-])c1ccc(CSc2ccc(S(=O)(=O)N3CCOCC3)cn2)cc1,-64,?,?,-,-,0
COc1ccc(-c2cc(C(F)(F)F)nc(N3CCOCC3)n2)cc1OC,0,?,10µM,0,0,0
CC(C)CNC(=O)C(C)Sc1nc(-c2ccco2)nc2ccccc12 (stereo not drawn),-,-,-,-,-,0
COc1ccc(CCC(=O)NCc2ccc3c(c2)CCN3C(=O)c2cccc(C)c2)cc1,-,5.8µM,4.61µM,-,-,0
CC(CNC(=O)c1cc2ccccc2oc1=O)(c1ccccc1)c1ccccc1,-,-,-,-,-,0
Cc1ccc2c(=O)cc(C(=O)Nc3ccc(S(=O)(=O)N4CCCC(C)C4)cc3)oc2c1 (stereo not drawn),-,-,-,-,-,0
C[C@H]1COC(=O)[C@@H](Cc2ccc(F)cc2)C/C=C\C[C@H](CC(=O)N(CCO)Cc2ccccc2)C(=O)N1,0,21µM,23µM,-,-,0
COc1ccc(C(=O)c2sc(Nc3ccc(NC(C)=O)cc3)nc2C)cc1,0,29.1µM,16.4µM,0,0,0
O=C(CN1C(=O)NC2(CCCC2)C1=O)NCc1cccc(Cl)c1,-59.0,0,0,-,-,0
O=C(O)CC1(CC(=O)N2CCC(Cc3ccccc3)CC2)CCCC1,-,-,-,-,-,0
Cc1noc(C(C)N2CCN(c3oc(-c4ccco4)nc3C#N)CC2)n1 (stereo not drawn),-,-,-,-,-,0
O=CNc1cc(-c2ccoc2)cn2c(-c3ccc(F)cc3)cnc12,0,13µM,23µM,-,-,0
CCN(C(=O)C1Cc2ccccc2C(=O)O1)c1c(N)n(Cc2ccccc2)c(=O)[nH]c1=O (stereo not drawn),-,-,-,-,-,0
O=S1(=O)c2ccc(Br)cc2N2CC[C@H](C2)N1Cc1ccc(Cl)cc1,0,1.3µM,1.6µM,-,-,0
Cc1cc(C)nc(N2CCC(C(=O)NCCc3ccc(F)cc3)CC2)n1,0,16µM,9.2µM,?,0,0
O=C(Cn1cnc2ccccc21)N/N=C/c1ccccc1,0,0,0,0,0,0
O=C(c1cc(=O)c2ccccc2o1)N(Cc1cccc(Cl)c1)c1ccccn1,-,-,-,-,-,0
Cc1ccc(C(=O)Nc2nc(C(N)C(C)C)cs2)cc1 (stereo not drawn),?,?,16.4µM,-,-,0
COc1cc(/C=C2\SC(=S)N(NC(=O)c3ccccc3O)C2=O)ccc1O,0,?,26µM,0,0,0
COc1ccccc1N1CCN(CCN(C(=O)C2CCCCC2)c2ccccn2)CC1,0,?,23µM,-,-,0

# Screens (PubChem BioAssay)
